The results in this text go back to PubChem BioAssay (NCI).

About 83,000 compounds went through this panel and 20% of them were active in at least one assay; those are over-represented in the sample as a whole.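 Values shown are percent growth following 48 h exposure of cells in 96-well plates to a single concentration of compound; below 10 was considered active.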 Values without a mark were called inactive. The source made the active and inactive calls.

Test systems include NCI-H23 lung; NCI-H226 lung; NCI-H322M lung; HOP-62 NSCLC; NCI-H460 lung; HOP-92 NSCLC; NCI-H522 lung; A549/ATCC NSCLC; 786-0 renal; COLO 205 colon; DU-145 prostate; MALME-3M melanoma; MDA-MB-231 breast; RXF 393 renal; SF-268 CNS; SF-295 CNS; SF-539 CNS; UACC-257 melanoma; M14 melanoma; K-562 leukemia.
Test in all cases: NCI-60 one-dose screen, 48 h (100 = growth as untreated, 0 = no growth, -100 = all killed)
Common to all, as to settings: 10 µM unless noted

On to `Cc1ccc(-c2nnc3ccc(N/N=C/c4ccccc4)nn23)cc1`, for which the growth with NCI-H23 lung is 60.5%; in the experiment with NCI-H226 lung, 98%; with NCI-H322M lung it was 91.4%; in the experiment with HOP-62 NSCLC it was 88.5%; with NCI-H460 lung it was 68.5%; in the experiment on HOP-92 NSCLC it was 70.5%. The growth with NCI-H522 lung is 105%; in the experiment with A549/ATCC NSCLC it was 93.1%; in the experiment on 786-0 renal, 99%; in the experiment on COLO 205 colon, 98.4%; in the experiment on DU-145 prostate, 75.9%; with MALME-3M melanoma, 95.6%. The growth was 80.1% in the experiment with MDA-MB-231 breast; 94.3% in the experiment on RXF 393 renal; 57.8% in the experiment on SF-268 CNS; 52.3% with SF-295 CNS; 80.8% in the experiment with SF-539 CNS; 103% in the experiment with UACC-257 melanoma. The growth in the experiment with M14 melanoma is 67.3%.
Turning to `C=C1CC[C@@H]2[C@]3(C)COC(c4cn[nH]c4-c4cccc(Br)c4)O[C@@H]3CC[C@@]2(C)[C@@H]1C/C=C1/C(=O)OCC1O` (some centres not stated), the growth with NCI-H23 lung is -94.5% (active); with NCI-H226 lung, -88.4% (active); in the experiment on NCI-H322M lung, -0.559% (active); in the experiment with HOP-62 NSCLC, -58.3% (active); in the experiment with NCI-H460 lung, -68.9% (active); in the experiment on NCI-H522 lung, -56% (active). In addition, the growth in the experiment on A549/ATCC NSCLC was -17.4% (active); with 786-0 renal, -95.5% (active); in the experiment with COLO 205 colon, -58.3% (active); in the experiment with DU-145 prostate, -85.5% (active); in the experiment on K-562 leukemia it was -2.18% (active); with MALME-3M melanoma, -74.5% (active). Further, the growth is -47.3% (active) with MDA-MB-231 breast; -90.8% (active) in the experiment with RXF 393 renal; -22.7% (active) with SF-268 CNS; -78.6% (active) in the experiment with SF-295 CNS; -97.8% (active) with SF-539 CNS; -72% (active) in the experiment on UACC-257 melanoma. In addition, in the experiment with M14 melanoma, the growth is -75.7% (active).
With `COc1ccc(C(=O)/C=C/c2cccc(Br)c2)cc1S(N)(=O)=O`, the growth with NCI-H23 lung is -66.3% (active); in the experiment with NCI-H226 lung, 17.4%; with NCI-H322M lung, 3.22% (active); in the experiment with HOP-62 NSCLC, -86.8% (active); with NCI-H460 lung it was 2.36% (active); with HOP-92 NSCLC, -9.79% (active). Besides, the growth was -79% (active) in the experiment on NCI-H522 lung; -86.2% (active) in the experiment on A549/ATCC NSCLC; -98.3% (active) in the experiment with 786-0 renal; -92.6% (active) in the experiment on COLO 205 colon; -37% (active) in the experiment on DU-145 prostate; -33.5% (active) in the experiment on MALME-3M melanoma. In addition, the growth in the experiment on MDA-MB-231 breast is -65.5% (active); in the experiment on RXF 393 renal, -80.3% (active); in the experiment with SF-268 CNS, -39.4% (active); with SF-295 CNS it was -81.2% (active); in the experiment with SF-539 CNS it was -95.7% (active); in the experiment with UACC-257 melanoma it was -80% (active). The growth with M14 melanoma is -93% (active).
With `NS(=O)(=O)c1ccc(-n2cc(-c3cccc(NC(=O)c4cc(Cl)cc(Cl)c4)c3)nn2)cc1`, the growth is 41.2% with NCI-H23 lung; 105% in the experiment on NCI-H226 lung; 68.8% in the experiment with NCI-H322M lung; 51.2% in the experiment with HOP-62 NSCLC; 43.7% with NCI-H460 lung; 98.4% in the experiment with HOP-92 NSCLC. Also, the growth in the experiment with NCI-H522 lung was 75.5%; in the experiment on A549/ATCC NSCLC, 27.1%; in the experiment on 786-0 renal, 79.9%; in the experiment with COLO 205 colon, 76.4%; with DU-145 prostate it was 74.6%; in the experiment on MALME-3M melanoma, 77.6%. The growth in the experiment on MDA-MB-231 breast was 54.1%; with RXF 393 renal, 87.9%; in the experiment on SF-268 CNS, 43.1%; in the experiment on SF-295 CNS it was 75.6%; in the experiment on SF-539 CNS, 70.1%; with UACC-257 melanoma, 83.2%. The growth in the experiment with M14 melanoma was 52.4%.
For `Cc1cc(N=C2NC(=O)CS2)n[nH]1`, the growth was 110% in the experiment with NCI-H23 lung; 132% in the experiment with NCI-H226 lung; 95.5% in the experiment with NCI-H322M lung; 116% in the experiment on HOP-62 NSCLC; 113% in the experiment with NCI-H460 lung; 115% with HOP-92 NSCLC. Moreover, the growth in the experiment on NCI-H522 lung is 103%; in the experiment with A549/ATCC NSCLC, 109%; in the experiment on 786-0 renal, 103%; in the experiment on COLO 205 colon, 108%; in the experiment with DU-145 prostate, 119%; with MALME-3M melanoma it was 94.8%. The growth in the experiment with MDA-MB-231 breast was 104%; with RXF 393 renal, 128%; in the experiment on SF-268 CNS, 95.8%; with SF-295 CNS it was 101%; in the experiment on SF-539 CNS, 97.6%; with UACC-257 melanoma, 118%. Besides, the growth in the experiment with M14 melanoma is 96.5%.
As for `COc1ccc(C(=O)/C=C/c2cccc(Cl)c2Cl)cc1S(N)(=O)=O`, the growth is -15.6% (active) in the experiment with NCI-H23 lung; 18.7% with NCI-H226 lung; 11.5% in the experiment on NCI-H322M lung; -69.2% (active) with HOP-62 NSCLC; -0.608% (active) with NCI-H460 lung; 21.9% in the experiment with HOP-92 NSCLC. In addition, the growth in the experiment with NCI-H522 lung is -56.3% (active); in the experiment on A549/ATCC NSCLC it was -2.67% (active); in the experiment with 786-0 renal, -71.2% (active); in the experiment on COLO 205 colon it was -79.3% (active); in the experiment on DU-145 prostate, -76.3% (active); with MALME-3M melanoma, 23.1%. For the same molecule, the growth in the experiment on MDA-MB-231 breast was 1.88% (active); in the experiment with RXF 393 renal it was -71% (active); in the experiment on SF-268 CNS, 18%; in the experiment with SF-295 CNS, -38.1% (active); with SF-539 CNS, -75.5% (active); with UACC-257 melanoma it was 34.8%. Further, the growth in the experiment with M14 melanoma is -76.9% (active).
Consider `N#Cc1c(NCc2ccccc2)n[nH]c1Nc1ccccc1`, for which the growth with NCI-H23 lung was 58.4%; with NCI-H226 lung, 50.2%; in the experiment with NCI-H322M lung it was 65.1%; in the experiment on HOP-62 NSCLC, 88.9%; with NCI-H460 lung, 44.2%; in the experiment with HOP-92 NSCLC, 62.3%. Also, the growth was 82.3% in the experiment on NCI-H522 lung; 31.6% with A549/ATCC NSCLC; 63.3% with 786-0 renal; -8.53% (active) in the experiment with COLO 205 colon; 92.7% with DU-145 prostate; 21.9% in the experiment on MALME-3M melanoma. The growth is 66.3% in the experiment with MDA-MB-231 breast; 60.7% in the experiment with RXF 393 renal; 54.8% in the experiment on SF-268 CNS; 49.5% with SF-295 CNS; 75.9% with SF-539 CNS; 50.9% in the experiment on UACC-257 melanoma. For the same molecule, in the experiment with M14 melanoma, the growth was 41.1%.
Take `COc1cc(OC)cc(C(=O)Nc2cccc(-c3cn(-c4ccc(S(N)(=O)=O)cc4)nn3)c2)c1`: the growth with NCI-H23 lung is 80.3%; with NCI-H226 lung, 57.5%; in the experiment with NCI-H322M lung it was 89.9%; with HOP-62 NSCLC it was 6.62% (active); with NCI-H460 lung it was 82.8%; in the experiment on HOP-92 NSCLC it was 24.2%. The growth with NCI-H522 lung was 69.1%; in the experiment on A549/ATCC NSCLC, 90.9%; with 786-0 renal, 74.6%; in the experiment on COLO 205 colon, 109%; in the experiment with DU-145 prostate it was 97.2%; with MALME-3M melanoma, 79.9%. Further, the growth in the experiment on MDA-MB-231 breast is 67.5%; with RXF 393 renal, 57.5%; in the experiment on SF-268 CNS, 50.3%; with SF-295 CNS, 63%; in the experiment with SF-539 CNS it was 60.3%; in the experiment with UACC-257 melanoma it was 101%. In addition, in the experiment on M14 melanoma, the growth is 91.3%.
